Assay outcomes from PubChem.
Sampled rows, rich in hits. Any-hit rate of the full collection: about 3.4%.
TEAD-YAP block = TEAD-YAP interaction inhibition; HEK-TIYL cells, TEAD-Gal4/YAP UAS-luciferase luminescence; inhibition, % at 9.12 µM; actives 1.4% (n = 640,000); in the data active = inhibition above about 32%
GPR151 activ = activates the human receptor GPR151; PathHunter beta-arrestin GPR151 cells, luminescence; activation, % at 11.2 µM; Q8TDV0; AID 1508602; actives 1% (n = 650,000); in the data active = activation above about 4.9%
FBW7 act = human FBW7 E3 ligase activation, primary screen | normalized activity (activation), % at 26.1 µM | actives 0.13% (n = 650,000) | Q969H0 | AlphaScreen FBW7–phospho-cyclin E peptide binding, activator screen; in the data active = normalized activity above about 1.9%;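 note: purified mutant Fbw7 with reduced substrate affinity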
MITF inh = human MITF inhibition, primary screen | AlphaScreen MITF homodimerization, bead proximity signal | inhibition, % at 2.6 µM | actives 0.91% (n = 650,000); in the data active = inhibition above about 50%
Target sequence (O75030 whole entry, looked up): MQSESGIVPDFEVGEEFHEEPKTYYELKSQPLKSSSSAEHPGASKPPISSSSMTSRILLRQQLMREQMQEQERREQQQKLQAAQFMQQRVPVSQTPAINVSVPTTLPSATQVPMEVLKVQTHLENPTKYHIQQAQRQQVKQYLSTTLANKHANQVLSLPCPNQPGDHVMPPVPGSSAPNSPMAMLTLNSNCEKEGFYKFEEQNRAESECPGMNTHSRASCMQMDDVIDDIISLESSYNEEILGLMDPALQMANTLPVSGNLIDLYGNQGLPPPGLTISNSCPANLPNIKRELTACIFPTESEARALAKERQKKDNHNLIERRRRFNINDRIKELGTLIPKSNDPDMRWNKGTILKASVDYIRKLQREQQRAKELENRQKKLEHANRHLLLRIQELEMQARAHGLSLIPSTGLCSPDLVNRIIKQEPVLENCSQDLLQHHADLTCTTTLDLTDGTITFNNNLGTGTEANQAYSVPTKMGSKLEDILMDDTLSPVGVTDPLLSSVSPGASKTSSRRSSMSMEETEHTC
A number is an active result; - = inactive; . = not tested or not shown.

SMILES	TEAD-YAP block	GPR151 activ	FBW7 act	MITF inh
Cc1nnc(SCC(=O)N2c3cc(C)c(C)cc3-c3c(ssc3=S)C2(C)C)s1	-	-	-	-
CCOc1ccc(NC(=O)CNc2ccc3ccccc3c2)cc1	-	-	-	-
O=c1oc2cc(O)ccc2cc1-c1ccc(Cl)cc1	42.1	-	-	-
N#C/C(=C\C=C\c1ccc([N+](=O)[O-])o1)c1nc2ccccc2[nH]1	59	-	-	-
CCn1c(-c2ccccc2)cn2c3c(=O)n(C)c(=O)n(C)c3nc12	-	-	-	-
C=CCNC(=S)Nc1cccc2cnccc12	-	-	-	-
COc1cc(N)c(-c2nc3ccccc3[nH]2)cc1OC	46	-	-	-
CN=c1scc(-c2ccccc2Br)n1/N=C/c1ccc[nH]1	88.2	-	-	-
O=c1[nH]c(N2CCCCC2)nc2c1CCN(Cc1ccc(O)c(O)c1)C2	-	-	-	82.2
O=C(CN1CCCC1)Nc1ccccc1N1CCOCC1	-	-	-	-
N#C/C(=C\c1ccc(N2CCOCC2)cc1)c1[nH]nc(N)c1C#N	38.8	-	-	-
c1ccc(-n2cnc3c(NCc4nc5ccccc5[nH]4)nc(Nc4ccccn4)nc32)cc1	53	-	-	-
COc1ccc(C[C@@H]2NC(=O)[C@H]3CN(C(=O)c4ccc(-c5ccccc5)cc4)CCN3C2=O)cc1	-	-	-	-
CNS(=O)(=O)c1cccc2ccccc12	-	-	-	-
C1CCCN(c2nc3nonc3nc2N2CCC(N3CCOCC3)CC2)CC1	-	-	-	-
COc1cccc(-c2nn(C)c3sc(C(=O)N4CCN(c5ccccn5)CC4)cc23)c1	35	-	-	-
COc1ccc(Nc2ccnc3c(-c4ccc(N)cc4)cnn23)cn1	37	-	-	-
Nc1ccc2oc(-c3ccc(O)c(Br)c3)nc2c1	59	-	-	-
Cc1nc(-c2coc3cc(O)ccc3c2=O)cs1	34.0	-	-	-
CN(C)N1C(N)=C(C#N)C(c2ccccc2Cl)C2=C1CCCC2=O (stereo not drawn)	-	-	-	-
CC(C)(C)c1ccc(-c2nc(-c3nonc3N)no2)cc1	51	-	-	-
CCc1cccc(OCC(=O)NCC2CCCO2)c1 (stereo not drawn)	-	-	-	-
CCN1/C(=C/c2ccc3cc(C)ccc3[n+]2C)C=Cc2cc(C)ccc21	83.4	-	-	-
COc1ccc2nc3c(cc2c1)c(N)nn3C(=O)c1ccc([N+](=O)[O-])cc1Cl	-	-	-	-
CC(=O)N1c2ccccc2NC2=C(C(=O)CCC2)C1c1ccccc1 (stereo not drawn)	37.1	-	-	-
SMILES	TEAD-YAP block	GPR151 activ	FBW7 act	MITF inh
FC(F)(F)c1ccc(Cn2cnc3c(NCc4nc5ccccc5[nH]4)nc(Nc4ccc(C(F)(F)F)cc4)nc32)cc1	-	-	-	-
COc1ccccc1C(=O)Nc1ccc2nc(SCC(C)=O)sc2c1	-	-	-	-
COc1cc(-c2nc(Nc3ccccc3F)c3ccccc3n2)cc(OC)c1OC	32	-	-	-
Cc1ccc2nc(C)c(C(=O)NCC(F)(F)F)n2c1	-	-	1.9	-
CC(C)Nc1cc(N2CCOCC2)c2noc3c2c1C(=O)c1ccccc1-3	-	-	-	56.3
COc1cccc(CC(=O)NCCCNc2nc3cc4c(cc3cc2C#N)OCO4)c1	60.5	-	-	-
CC1CCCCN1Cc1cc(Cl)c2cccnc2c1O (stereo not drawn)	72.8	-	-	-
CCOc1ccc(CN2CCN(S(=O)(=O)CC)CC2)cc1OC	-	-	-	-
CN1C(/C=C/c2ccccc2Cl)=Nc2cccc3cccc1c23	-	-	-	53
COc1cc(Cl)cc(/C=N\NC(=O)c2ccc3c(c2)OCO3)c1O	73.9	-	-	-
COc1cccc(-c2nc(C3CCCN3C(=O)CC(C)CC(=O)O)n3ccccc23)c1 (stereo not drawn)	-	-	-	-
Cc1ccnc(SCc2nc3ccc(Cl)cn3c2Br)n1	-	-	-	-
O=C(Nc1nc2ccccc2s1)c1cccc(F)c1	-	-	-	-
COc1cccc(C=Nc2ccc3[nH]ncc3c2)c1O	-	-	6.3	-
O=C1/C(=C\C=C/c2ccc([N+](=O)[O-])o2)C(C(F)(F)F)=NN1c1ccccc1[N+](=O)[O-]	-	-	-	90
COc1cc(CN2CCN(C(=O)c3cccnc3)CC2)cc(OC)c1OC	-	-	-	-
CCOc1ccc(Nc2ncc(C(=O)OC)c3ccccc23)cc1	-	-	-	-
O=C1NC(=S)N(c2ccc(Cl)cc2)C(=O)/C1=C\c1ccoc1	-	-	-	-
CC(=O)c1ccc2c(c1)[C@@H]1C=CC[C@@H]1[C@H](c1cc3c(cc1Br)OCO3)N2	53	-	-	-
COCCNC(=O)c1ccc(Cl)cc1[N+](=O)[O-]	-	-	-	-
CS(=O)(=O)N1CCC(Oc2cccc(-c3cccs3)c2)CC1	-	-	-	-
CCCNc1nc(Nc2ccc3ncccc3c2)nc2c1ncn2C(C)C	-	-	-	-
Cc1noc(C)c1-c1nc(NCc2nc3ccccc3[nH]2)c2ncn(C(C)C)c2n1	49	-	-	-
CN(C)N1C(N)=C(C#N)C(c2cccc([N+](=O)[O-])c2)C2=C1CCCC2=O (stereo not drawn)	-	-	-	-
CCC(C)Oc1ccccc1C1CC(=O)NC2=C1C(=O)CCC2 (stereo not drawn)	38	-	-	-
SMILES	TEAD-YAP block	GPR151 activ	FBW7 act	MITF inh
CCN(CC)C(=O)C1CCCN(c2nc(NCCCN3CCCC3=O)c3ncn(CCN4CCCC4=O)c3n2)C1 (stereo not drawn)	-	-	-	-
CC(=O)Nc1cccc(NC(=O)c2ccc(Br)cc2)c1	-	-	-	-
COc1ccc(N2C(=O)/C(=C\c3ccc([N+](=O)[O-])o3)C(=O)NC2=S)cc1	-	-	-	79
CCOC(=O)N1CCc2c(sc(NCc3ccccn3)c2C(=O)Nc2ccc(OC)cc2OC)C1	48	-	-	-
O=C1c2ccccc2C(=O)N1N1C(=O)c2cccc3c([N+](=O)[O-])ccc(c23)C1=O	-	-	-	-
O=C1C(=O)N(Cc2cccs2)c2ccc(Br)cc21	-	-	-	-
COc1ccc(CN2CCN(C3CCN(Cc4ccccc4)CC3)CC2)cc1OCc1ccccc1	-	-	-	-
O=C(COc1ccc(S(=O)(=O)NC2CCCCC2)cc1)NC1CCCCCC1	34.5	-	-	-
Cc1nc(-c2ccc(Cl)cc2)sc1CNS(=O)(=O)c1ccccc1	-	-	-	-
COc1ccc(Nc2nc(N3CCCCC3)nc3[nH]ncc23)cc1	40	-	-	-
Cc1ccc(-c2nc(-c3nonc3N)no2)cc1	-	-	-	-
COC(=O)c1cc(Nc2ccc3c(c2)OCO3)c2cc(C)ccc2n1	-	-	-	-
